The nature of assay [1]: ATG_E_Box_CIS: Attagene CIS-FACTORIAL HepG2 Assay for human Enhancer Box (E-box) (AID 2282936). The conditions noted are these: HepG2 E-box cis-reporter transcription, actives raise or lower the signal. The essentials: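 Multiplexed CIS reporter system in transiently transfected HepG2 cells measures native transcription factor activity. Reporter RNA after 24 h exposure is profiled by RT-PCR-capillary electrophoresis.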

The nature of assay [2]: ATG_M_61_CIS: Attagene CIS-FACTORIAL HepG2 Assay for M61 Transcription Factor (Internal Marker) (AID 2282937). The following applies: HepG2 Attagene CIS-FACTORIAL M61 internal marker reporter; actives raise or lower the signal. The essentials: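 Multiplexed reporter mRNA assay, HepG2 human hepatoma cells, 24 h treatment. Signal: FAM-labelled, HpaI-digested RT-PCR fragments by CE. Fit: bidirectional, baseline DMSO.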

Assay [3] can be described thus: ATG_EGR_CIS: Attagene CIS-FACTORIAL HepG2 Assay for human Early Growth Response 1 (EGR1) (AID 2282938). The conditions noted are these: HepG2 Attagene CIS-FACTORIAL EGR reporter mRNA; actives raise or lower the signal. The essentials: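 Multiplexed cis-reporter system in human hepatoma HepG2 cells, transiently transfected. Cells are dosed for 24 h; reporter transcripts are amplified, fluorescently tagged and sized by capillary electrophoresis, with DMSO as negative control.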

Assay [4] is described as follows: ATG_M_19_CIS: Attagene CIS-FACTORIAL HepG2 Assay for M19 Transcription Factor (Internal Marker) (AID 2282939). The following applies: HepG2 Attagene CIS-FACTORIAL M19 internal marker reporter; actives raise or lower the signal. The essentials:
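HepG2 cells transiently transfected with cis-regulated multiple reporter transcription units were dosed for 24 h; reporter mRNA was quantified by RT-PCR, 6-FAM primer-extension labelling, HpaI digestion and capillary electrophoresis, with bidirectional fitting against DMSO baseline.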

Assay [5] can be described thus: ATG_ERE_CIS: Attagene CIS-FACTORIAL HepG2 Assay for Estrogen Response Element (ERE) (AID 2282940). The following applies: HepG2 ERE cis-reporter, Attagene RNA transcript; actives raise or lower the signal. In short, it runs like this: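 HepG2 cells transiently transfected with cis-promoter-driven multiplexed reporter transcription units report endogenous TF activity. After 24 h compound exposure, reporter mRNA is quantified by RT-PCR with capillary electrophoresis fluorescence; bidirectional fitting versus DMSO baseline.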

Assay [6] can be described thus: ATG_Ets_CIS: Attagene CIS-FACTORIAL HepG2 Assay for human Erythroblast Transformation Specific (ETS) (AID 2282941). The following applies: HepG2 ETS cis-reporter transcription, actives raise or lower the signal. The essentials: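 After transient cis-reporter transfection, HepG2 cells receive test chemical for 24 h. Reporter mRNA levels, measured by RT-PCR and capillary electrophoresis fluorescence, are analysed bidirectionally relative to the DMSO baseline.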

For assay [7], the target named is Hepatocyte nuclear factor 3-beta (Homo sapiens) (UniProt Q9Y261). As to the kind of experiment: ATG_FoxA2_CIS: Attagene CIS-FACTORIAL HepG2 Assay for human Forkhead box A2 (FOXA2) (AID 2282942). The following applies: HepG2 cis-reporter transcription factor activity, 24 h; actives raise or lower the signal. The essentials:
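Multiplexed cis-element reporter assay in transiently transfected HepG2. Twenty-four hours post-dosing, RNA was reverse-transcribed, amplified, FAM-labelled, HpaI-digested and separated by CE. Activity gain or loss relative to DMSO.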

A short description of assay [8]: ATG_FoxO_CIS: Attagene CIS-FACTORIAL HepG2 Assay for human Forkhead box O (FoxO) (AID 2282943). The following applies: HepG2 Attagene cis-reporter, FoxO element, mRNA; actives raise or lower the signal. In short, it runs like this: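 Values reflect reporter mRNA induction or loss in HepG2 cells 24 h post-dosing, fitted bidirectionally with DMSO as negative control and baseline. Detection used RT-PCR and fluorescence capillary electrophoresis.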

The nature of assay [9]: ATG_GATA_CIS: Attagene CIS-FACTORIAL HepG2 Assay for human GATA Binding Protein (AID 2282944). The following applies: HepG2 GATA cis-element reporter, Attagene multiplex mRNA; actives raise or lower the signal. The essentials:
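HepG2 cells transiently transfected with multiplexed cis-element reporter units reflecting endogenous transcription factor activity; reporter mRNA measured after 24 h dosing by RT-PCR, 6-FAM labeling, HpaI digestion and capillary electrophoresis. Bidirectional fitting versus DMSO baseline.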

Assay [10] can be described thus: ATG_GLI_CIS: Attagene CIS-FACTORIAL HepG2 Assay for human Zinc Finger Protein GLI1 (AID 2282945). The conditions noted are these: HepG2, Attagene cis-factorial reporter mRNA, GLI element; actives raise or lower the signal. In short, it runs like this:
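HepG2 cells transiently transfected with cis-promoter multiplexed reporter units report endogenous transcription factor activity. After 24 h chemical exposure, reporter mRNA was quantified by RT-PCR, 6-FAM labelling, HpaI digestion and capillary electrophoresis, with bidirectional fitting against DMSO.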

Assay [11] is described as follows: ATG_GRE_CIS: Attagene CIS-FACTORIAL HepG2 Assay for human Glucocorticoid Response Elements (GRE) (AID 2282947). The conditions noted are these: HepG2 GRE cis-reporter, Attagene multiplex mRNA; actives raise or lower the signal. The essentials:
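Following 24 h chemical exposure of transiently transfected HepG2 cells, total RNA was reverse-transcribed and reporter cDNA amplified, fluorescently labelled and sized by capillary electrophoresis. Signal gain or loss was fitted relative to DMSO vehicle.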

A short description of assay [12]: ATG_ISRE_CIS: Attagene CIS-FACTORIAL HepG2 Assay for human Interferon Regulatory Factor 1 (IRF1) binding to an Interferon-Stimulated Response Element (ISRE) (AID 2282948). The conditions noted are these: HepG2 ISRE cis-reporter (Attagene), mRNA transcription readout; actives raise or lower the signal. The essentials:
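Quantitation relies on labelled RT-PCR fragments separated by capillary electrophoresis. Human HepG2 cells bearing cis-promoter reporter constructs were treated 24 h; DMSO served as baseline for bidirectional fitting.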

The nature of assay [13]: ATG_M_32_CIS: Attagene CIS-FACTORIAL HepG2 Assay for M32 Transcription Factor (Internal Marker) (AID 2282949).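 Further: background control marker of the multiplexed CIS panel rather than a real target.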 The conditions noted are these: HepG2 Attagene cis-factorial M32 reporter, mRNA; actives raise or lower the signal. The essentials: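 HepG2 cells transiently transfected with multiplexed cis-regulated reporter units, dosed 24 h. Reporter mRNA quantified by RT-PCR, 6-FAM labelling, HpaI digestion and capillary electrophoresis; bidirectional fit vs DMSO.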

Assay [14] can be described thus: ATG_M_06_CIS: Attagene CIS-FACTORIAL HepG2 Assay for M06 Transcription Factor (Internal Marker) (AID 2282950). The following applies: HepG2 Attagene CIS-FACTORIAL M06 internal marker reporter; actives raise or lower the signal. In short, it runs like this: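 HepG2 cells transiently transfected with cis-regulated multiple reporter transcription units were exposed to chemical for 24 h; reporter mRNA was quantified by RT-PCR, 6-FAM primer labelling, HpaI digestion and capillary electrophoresis, fitted bidirectionally against DMSO.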

In assay [15] the target is Hypoxia-inducible factor 1-alpha (Homo sapiens) (UniProt Q16665). As to the kind of experiment: ATG_HIF1a_CIS: Attagene CIS-FACTORIAL HepG2 Assay for human Hypoxia Inducible Factor 1 (HIF1A) (AID 2282951). The conditions noted are these: HepG2 Attagene cis-factorial HIF1a reporter transcription; actives raise or lower the signal. The essentials: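 Cis-element reporter constructs were transiently transfected into HepG2 cells, which were treated for 24 h; reporter RNA was reverse-transcribed, amplified, labelled and resolved by capillary electrophoresis.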

The target in assay [16] is Hepatocyte nuclear factor 6 (Homo sapiens) (UniProt Q9UBC0). As to the kind of experiment: ATG_HNF6_CIS: Attagene CIS-FACTORIAL HepG2 Assay for human Hepatocyte Nuclear Factor 6 (HNF6) (AID 2282952). The following applies: HepG2 Attagene cis-factorial HNF6 reporter transcription; actives raise or lower the signal. The essentials: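 HepG2 cells transiently transfected with cis-element-driven multiplexed reporter units measuring endogenous transcription factor activity. After 24 h exposure, reporter mRNA quantified by RT-PCR, FAM-labelled fragments and capillary electrophoresis; bidirectional fitting versus DMSO.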

For assay [17], the target named is Heat shock factor protein 1 (Homo sapiens) (UniProt Q00613). As to the kind of experiment: ATG_HSE_CIS: Attagene CIS-FACTORIAL HepG2 Assay for human Heat Shock Transcription Factor 1 (HSE) (AID 2282953). The following applies: HepG2 HSE cis-reporter, Attagene RNA transcription; actives raise or lower the signal. The essentials: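 HepG2 cells transiently transfected with multiple reporter transcription units under cis-regulatory promoter control, measuring endogenous transcription factor activity. After 24 h chemical exposure, reporter mRNA quantified by RT-PCR, fluorescent labelling, HpaI digestion and capillary electrophoresis; bidirectional fit versus DMSO.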

Assay [18] is described as follows: ATG_MRE_CIS: Attagene CIS-FACTORIAL HepG2 Assay for human Metal Responsive Element (MRE) (AID 2282954). The conditions noted are these: HepG2 MRE cis-reporter transcription, Attagene multiplex; actives raise or lower the signal. In short, it runs like this:
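Step one: transfect HepG2 with cis-regulated reporter units. Step two: dose 24 h. Step three: isolate RNA, RT-PCR, 6-FAM label, HpaI digest, capillary electrophoresis. Fit bidirectionally to DMSO.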

Assay [19] is described as follows: ATG_PBREM_CIS: Attagene CIS-FACTORIAL HepG2 Assay for human Phenobarbital-responsive Enhancer Module (PBREM) (AID 2282955). The following applies: HepG2 PBREM cis-reporter, Attagene multiplexed transcription; actives raise or lower the signal. The essentials: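 Multiplexed cis-reporter readout in human hepatoma HepG2 cells; PBREM-regulated transcript quantified after 24 h exposure by fluorescent RT-PCR fragment analysis. Signal changes up or down fitted relative to DMSO.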

Assay [20] has as its target Paired box protein Pax-6 (Homo sapiens) (UniProt P26367). As to the kind of experiment: ATG_Pax6_CIS: Attagene CIS-FACTORIAL HepG2 Assay for human Paired Box 6 (PAX6) (AID 2282956). The following applies: HepG2 CIS-FACTORIAL PAX6 reporter transcription, RNA readout; actives raise or lower the signal. In short, it runs like this: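 After twenty-four hours of chemical exposure, transfected HepG2 cells are harvested for RNA. Cis-promoter reporter transcripts are amplified, fluorescently labelled and sized by capillary electrophoresis, with gain and loss of signal scored against DMSO.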

Several values for one entry are separate records, joined by “and”; a condition that tells them apart may be missing. Equal entries are not always repeated. Some structures have more than one record in an assay (separate samples or runs), and their calls can disagree. Activity calls are given as the source filed them. How the source made its calls: active means hit-call score of the fitted dose curve at least 0.9, where 1 is the maximum; inactive means score below 0.9.

Chain of Hepatocyte nuclear factor 6 (Homo sapiens) (Q9UBC0 whole entry, looked up, the tested form may be a part): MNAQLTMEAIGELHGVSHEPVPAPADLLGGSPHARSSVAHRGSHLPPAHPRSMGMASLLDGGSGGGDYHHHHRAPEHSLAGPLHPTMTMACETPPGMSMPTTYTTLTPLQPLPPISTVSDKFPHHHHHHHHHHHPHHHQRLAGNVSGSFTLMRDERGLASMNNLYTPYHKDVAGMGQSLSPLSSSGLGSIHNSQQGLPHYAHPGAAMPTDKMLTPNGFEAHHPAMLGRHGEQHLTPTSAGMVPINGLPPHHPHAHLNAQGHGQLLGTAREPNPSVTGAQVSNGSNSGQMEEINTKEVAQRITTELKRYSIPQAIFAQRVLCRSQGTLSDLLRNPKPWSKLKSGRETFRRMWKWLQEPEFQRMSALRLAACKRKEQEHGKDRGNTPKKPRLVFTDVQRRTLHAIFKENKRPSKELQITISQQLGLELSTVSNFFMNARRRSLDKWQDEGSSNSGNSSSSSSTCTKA
Chain of Heat shock factor protein 1 (Homo sapiens) (Q00613 whole entry, looked up): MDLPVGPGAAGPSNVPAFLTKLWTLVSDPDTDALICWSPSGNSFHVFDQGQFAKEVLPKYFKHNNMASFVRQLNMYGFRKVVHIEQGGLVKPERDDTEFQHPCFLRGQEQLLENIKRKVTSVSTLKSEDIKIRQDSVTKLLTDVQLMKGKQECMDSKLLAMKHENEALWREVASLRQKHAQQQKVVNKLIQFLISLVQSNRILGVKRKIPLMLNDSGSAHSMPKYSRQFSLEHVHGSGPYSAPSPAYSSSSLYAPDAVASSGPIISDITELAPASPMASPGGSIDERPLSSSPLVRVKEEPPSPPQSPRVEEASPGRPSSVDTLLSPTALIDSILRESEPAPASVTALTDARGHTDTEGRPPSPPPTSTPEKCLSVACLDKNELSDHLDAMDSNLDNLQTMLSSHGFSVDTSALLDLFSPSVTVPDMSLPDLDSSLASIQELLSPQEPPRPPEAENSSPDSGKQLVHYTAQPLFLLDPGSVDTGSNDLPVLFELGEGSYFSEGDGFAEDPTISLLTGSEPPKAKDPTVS
Chain of Hepatocyte nuclear factor 3-beta (Homo sapiens) (Q9Y261 whole entry, looked up): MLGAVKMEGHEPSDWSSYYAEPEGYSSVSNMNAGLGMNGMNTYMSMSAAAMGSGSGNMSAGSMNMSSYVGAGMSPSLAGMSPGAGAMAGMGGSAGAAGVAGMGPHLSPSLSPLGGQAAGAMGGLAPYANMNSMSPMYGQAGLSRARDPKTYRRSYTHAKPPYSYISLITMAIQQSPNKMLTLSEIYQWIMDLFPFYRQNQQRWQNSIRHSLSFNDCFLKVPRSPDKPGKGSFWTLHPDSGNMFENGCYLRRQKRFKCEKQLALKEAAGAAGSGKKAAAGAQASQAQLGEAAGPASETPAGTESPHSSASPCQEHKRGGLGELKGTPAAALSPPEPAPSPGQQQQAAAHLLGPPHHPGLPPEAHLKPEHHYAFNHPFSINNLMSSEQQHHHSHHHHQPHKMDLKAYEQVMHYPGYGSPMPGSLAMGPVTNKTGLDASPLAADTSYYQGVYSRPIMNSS
Chain of Paired box protein Pax-6 (Homo sapiens) (P26367 whole entry, looked up): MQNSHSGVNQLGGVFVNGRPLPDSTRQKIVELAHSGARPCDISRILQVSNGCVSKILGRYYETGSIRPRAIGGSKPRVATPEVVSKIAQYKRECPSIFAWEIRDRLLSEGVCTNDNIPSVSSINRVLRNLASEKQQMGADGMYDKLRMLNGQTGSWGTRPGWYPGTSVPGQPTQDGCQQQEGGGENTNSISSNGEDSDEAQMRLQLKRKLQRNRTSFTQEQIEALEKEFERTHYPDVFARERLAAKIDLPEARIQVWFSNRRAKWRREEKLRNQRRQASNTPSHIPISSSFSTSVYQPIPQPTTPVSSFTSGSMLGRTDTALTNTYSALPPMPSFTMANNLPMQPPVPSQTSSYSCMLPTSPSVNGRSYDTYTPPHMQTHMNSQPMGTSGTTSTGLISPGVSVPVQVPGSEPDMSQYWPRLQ
Chain of Hypoxia-inducible factor 1-alpha (Homo sapiens) (Q16665 whole entry, looked up): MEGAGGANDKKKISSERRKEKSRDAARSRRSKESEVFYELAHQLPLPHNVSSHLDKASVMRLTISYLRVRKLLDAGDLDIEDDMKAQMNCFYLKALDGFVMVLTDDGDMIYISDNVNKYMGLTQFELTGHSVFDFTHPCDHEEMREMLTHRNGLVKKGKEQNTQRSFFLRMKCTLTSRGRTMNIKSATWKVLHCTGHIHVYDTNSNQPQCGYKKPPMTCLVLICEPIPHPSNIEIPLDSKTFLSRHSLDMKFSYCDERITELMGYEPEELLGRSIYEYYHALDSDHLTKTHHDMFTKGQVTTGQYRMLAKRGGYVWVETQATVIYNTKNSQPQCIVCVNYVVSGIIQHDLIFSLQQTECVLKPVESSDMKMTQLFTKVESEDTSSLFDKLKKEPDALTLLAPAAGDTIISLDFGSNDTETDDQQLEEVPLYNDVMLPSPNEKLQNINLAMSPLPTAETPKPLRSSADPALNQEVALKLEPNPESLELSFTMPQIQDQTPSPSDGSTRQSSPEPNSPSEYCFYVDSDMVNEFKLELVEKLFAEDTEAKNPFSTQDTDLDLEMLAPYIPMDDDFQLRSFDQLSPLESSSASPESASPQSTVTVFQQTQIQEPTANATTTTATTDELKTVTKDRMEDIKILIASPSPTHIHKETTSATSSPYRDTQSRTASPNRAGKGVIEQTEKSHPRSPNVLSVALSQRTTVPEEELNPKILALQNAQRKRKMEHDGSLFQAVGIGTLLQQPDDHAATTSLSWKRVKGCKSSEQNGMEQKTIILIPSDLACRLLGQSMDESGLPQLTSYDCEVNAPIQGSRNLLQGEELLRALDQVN

As for `Nn1cnnc1`, the outcome in assay [1], in assay [2], in assay [3], in [4], in [6] and in assay [7] was inactive. Besides, the result in assay [8], in assay [9], in assay [10], in assay [11], in [12] and in assay [13] was inactive. The molecule was called inactive in assay [14], in [15], in assay [16], in assay [17], in assay [18] and in [19]. Besides, the result in assay [20] was inactive. The AC50 (in general, the concentration giving half of the maximal activity seen) in [5] is 39.5 µM (active).
Take `O=C(O)C(F)(F)C(F)(F)C(F)(F)C(F)(F)C(F)(F)C(F)(F)C(F)(F)C(F)(F)C(F)(F)F`: the AC50 in [1] is 88.6 µM (active); in assay [3], 42.9 µM (active) and 22.2 µM (active); in assay [12] it was 48.2 µM (active) and 33.8 µM (active) and 90.4 µM (active); in assay [13], 78.3 µM (active); in [16], 58.9 µM (active); in assay [17], 50.3 µM (active) and 50 µM (active). The half-maximal activity concentration (AC50) was 49.2 µM (active) and 42.6 µM (active) and 22.6 µM (active) in assay [18]; 49 µM (active) and 33 µM (active) and 54.8 µM (active) in [20]. Moreover, the result in assay [1], in assay [2], in assay [3], in assay [4], in assay [5] and in assay [6] was inactive. Besides, the result in assay [7], in assay [8], in assay [9], in assay [10], in [11] and in [13] was inactive. Moreover, the molecule was called inactive in [14], in assay [16], in [17] and in assay [19].
As to `C=CC(=O)NCNC(=O)C=C`, the outcome in assay [1], in assay [2], in [3], in assay [4], in assay [5] and in assay [6] was inactive. The result in [7], in assay [8], in assay [9], in assay [10], in assay [11] and in [12] was inactive. Besides, the molecule was classed as inactive in [13], in assay [14], in [15], in [16], in [17] and in assay [18]. Besides, the outcome in assay [19] and in assay [20] was inactive.
